Experimental data as given in PubChem BioAssay (NCI).
This is part of a sample that, as a whole, favours compounds with a hit. Of some 83,000 tested, about 20% had one in any assay.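 How to read the values: 0–100, growth inhibition (40 = 60% inhibited); 0, no net growth; -100 to 0, cell death (-40 = 40% of starting cells died; -100 = all dead).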 Values without a mark were called inactive. Active and inactive are the calls of the source. The calls were made as follows: active = growth percent below 10; inactive = the rest.

Key:
Test in all cases: NCI-60 one-dose screen, 48 h (100 = growth as untreated, 0 = no growth, -100 = all killed)
Details in all cases: 10 µM unless noted
SR leukemia = system: SR leukemia
RPMI-8226 leukemia = system: RPMI-8226 leukemia
OVCAR-8 ovarian = system: OVCAR-8 ovarian
OVCAR-5 ovarian = system: OVCAR-5 ovarian
OVCAR-4 ovarian = system: OVCAR-4 ovarian
SK-OV-3 ovarian = system: SK-OV-3 ovarian
IGROV1 ovarian = system: IGROV1 ovarian
OVCAR-3 ovarian = system: OVCAR-3 ovarian
HS 578T breast = system: HS 578T breast
NCI/ADR-RES ovarian = system: NCI/ADR-RES ovarian
T-47D breast = system: T-47D breast
BT-549 breast = system: BT-549 breast
MDA-MB-435 melanoma = system: MDA-MB-435 melanoma
SW-620 colon = system: SW-620 colon
MCF7 breast = system: MCF7 breast
HCT-116 colon = system: HCT-116 colon
HCC-2998 colon = system: HCC-2998 colon
KM12 colon = system: KM12 colon

With `COc1ccc(C2=Nc3c(N)ncnc3NC(c3cccc(Nc4ccnc5cc(C(F)(F)F)ccc45)c3)C2)cc1` (configuration not stated) the growth (SR leukemia) was 5.09% (active), the growth (RPMI-8226 leukemia) was 11.8% and the growth (OVCAR-8 ovarian) was 67.9%. The growth (OVCAR-5 ovarian) was 92.3%, the growth (OVCAR-4 ovarian) was 67.2% and the growth (SK-OV-3 ovarian) was 69.3%. The growth (IGROV1 ovarian) was 66.4%, the growth (OVCAR-3 ovarian) was 78.2% and the growth (HS 578T breast) was 55.3%. For the same molecule, the growth (NCI/ADR-RES ovarian) was 65.3%, the growth (T-47D breast) was 62% and the growth (BT-549 breast) was 80.7%. For the same molecule, the growth (MDA-MB-435 melanoma) was 19.1%, the growth (SW-620 colon) was 62.3% and the growth (MCF7 breast) was 30.1%. For the same molecule, the growth (HCT-116 colon) was 40%, the growth (HCC-2998 colon) was 72.1% and the growth (KM12 colon) was 47.1%.
In the case of `Fc1ccc(CNc2c3ccccc3nc3ccccc23)cc1`, the growth (SR leukemia) is reported as 6.59% (active), the growth (RPMI-8226 leukemia) is reported as -0.445% (active) and the growth (OVCAR-8 ovarian) is reported as 22.3%. It also gave a growth (OVCAR-5 ovarian) of 38.5%, a growth (OVCAR-4 ovarian) of 33.2% and a growth (SK-OV-3 ovarian) of 39.9%. It also gave a growth (IGROV1 ovarian) of 21.9%, a growth (OVCAR-3 ovarian) of 38.7% and a growth (HS 578T breast) of 39.5%. For the same molecule, the growth (NCI/ADR-RES ovarian) was 29.7%, the growth (T-47D breast) was 31.1% and the growth (BT-549 breast) was 80.7%. For the same molecule, the growth (MDA-MB-435 melanoma) was 34.8%, the growth (SW-620 colon) was 22.8% and the growth (MCF7 breast) was 7.09% (active). The growth (HCT-116 colon) was 12.6%, the growth (HCC-2998 colon) was 18.3% and the growth (KM12 colon) was 28.3%.
Work on `COc1ccc(C(c2cc(OC)c(OC)c(OC)c2)N2CCCC2)cc1` (configuration not stated) yielded a growth (SR leukemia) of 23.9%, a growth (RPMI-8226 leukemia) of 97.4% and a growth (OVCAR-8 ovarian) of 95.6%. It also gave a growth (OVCAR-5 ovarian) of 92.6%, a growth (OVCAR-4 ovarian) of 101% and a growth (SK-OV-3 ovarian) of 77.5%. It also gave a growth (IGROV1 ovarian) of 82.9%, a growth (OVCAR-3 ovarian) of 66.6% and a growth (HS 578T breast) of 80.4%. For the same molecule, the growth (NCI/ADR-RES ovarian) was 69.4%, the growth (T-47D breast) was 89.8% and the growth (BT-549 breast) was 81.6%. For the same molecule, the growth (MDA-MB-435 melanoma) was -21.8% (active), the growth (SW-620 colon) was 47.8% and the growth (MCF7 breast) was 64.1%. For the same molecule, the growth (HCT-116 colon) was 62.3%, the growth (HCC-2998 colon) was 89.1% and the growth (KM12 colon) was 43.9%.
For `CCN(CC)CCCNCc1cc(-c2ccccc2)nc2cc(Cl)ccc12`, the growth (SR leukemia) was 13.6%, the growth (RPMI-8226 leukemia) was 3.47% (active) and the growth (OVCAR-8 ovarian) was 28.8%. It also gave a growth (OVCAR-5 ovarian) of 87.5%, a growth (OVCAR-4 ovarian) of 67.8% and a growth (SK-OV-3 ovarian) of 75.6%. It also gave a growth (IGROV1 ovarian) of 28.9%, a growth (OVCAR-3 ovarian) of 61.7% and a growth (HS 578T breast) of 24.2%. For the same molecule, the growth (NCI/ADR-RES ovarian) was 23.2%, the growth (T-47D breast) was -82.5% (active) and the growth (BT-549 breast) was 40.1%. For the same molecule, the growth (MDA-MB-435 melanoma) was -39.7% (active), the growth (SW-620 colon) was -0.394% (active) and the growth (MCF7 breast) was 23%. The growth (HCT-116 colon) was -16.5% (active), the growth (HCC-2998 colon) was -29.1% (active) and the growth (KM12 colon) was 14.5%.
With `Cn1cc(-c2nc(-c3c[nH]c4ccncc34)cs2)c2cc(Br)ccc21` the growth (SR leukemia) was -23.6% (active), the growth (RPMI-8226 leukemia) was -38% (active) and the growth (OVCAR-8 ovarian) was -53.2% (active). For the same molecule, the growth (OVCAR-5 ovarian) was -94.1% (active), the growth (OVCAR-4 ovarian) was -71% (active) and the growth (SK-OV-3 ovarian) was 40.8%. For the same molecule, the growth (IGROV1 ovarian) was -82.8% (active), the growth (OVCAR-3 ovarian) was -92.5% (active) and the growth (HS 578T breast) was -44% (active). For the same molecule, the growth (NCI/ADR-RES ovarian) was -57.6% (active), the growth (T-47D breast) was -54.1% (active) and the growth (BT-549 breast) was 84.2%. For the same molecule, the growth (MDA-MB-435 melanoma) was -81.4% (active), the growth (SW-620 colon) was -71.8% (active) and the growth (MCF7 breast) was -72.4% (active). For the same molecule, the growth (HCT-116 colon) was -89.7% (active), the growth (HCC-2998 colon) was -68.9% (active) and the growth (KM12 colon) was -83.8% (active).
`O=C1Nc2ccc(F)cc2/C1=C\c1nc(-c2ccccc2F)n2ccccc12` showed a growth (SR leukemia) of 66.7%, a growth (RPMI-8226 leukemia) of 96.8% and a growth (OVCAR-8 ovarian) of 80.6%. For the same molecule, the growth (OVCAR-5 ovarian) was 67.2%, the growth (OVCAR-4 ovarian) was 110% and the growth (SK-OV-3 ovarian) was 101%. It also gave a growth (IGROV1 ovarian) of 75.5%, a growth (OVCAR-3 ovarian) of 126% and a growth (HS 578T breast) of 103%. For the same molecule, the growth (NCI/ADR-RES ovarian) was 74.4%, the growth (T-47D breast) was 88% and the growth (BT-549 breast) was 102%. It also gave a growth (MDA-MB-435 melanoma) of 101%, a growth (SW-620 colon) of 44.9% and a growth (MCF7 breast) of 47.9%. For the same molecule, the growth (HCT-116 colon) was 44.2%, the growth (HCC-2998 colon) was 100% and the growth (KM12 colon) was 97.2%.
Work on `CCCCCCCCn1ccc2cc(NC(=O)Cn3cc(CN4CCOCC4)nn3)ccc21` yielded a growth (SR leukemia) of 87.6%, a growth (RPMI-8226 leukemia) of 94.8% and a growth (OVCAR-8 ovarian) of 102%. The growth (OVCAR-5 ovarian) was 91.1%, the growth (OVCAR-4 ovarian) was 99.5% and the growth (SK-OV-3 ovarian) was 111%. It also gave a growth (IGROV1 ovarian) of 96.4%, a growth (OVCAR-3 ovarian) of 98.2% and a growth (HS 578T breast) of 90%. The growth (NCI/ADR-RES ovarian) was 115%, the growth (T-47D breast) was 93.4% and the growth (BT-549 breast) was 78.2%. It also gave a growth (MDA-MB-435 melanoma) of 99.7%, a growth (SW-620 colon) of 97.4% and a growth (MCF7 breast) of 89.5%. It also gave a growth (HCT-116 colon) of 92.5%, a growth (HCC-2998 colon) of 113% and a growth (KM12 colon) of 93.3%.
In the case of `CN1CCN(CCCOc2ccc3ncnc(Nc4ccc(Oc5cccc(F)c5)c(Cl)c4)c3c2)CC1`, the growth (SR leukemia) is reported as 1.08% (active), the growth (RPMI-8226 leukemia) is reported as -30.1% (active) and the growth (OVCAR-8 ovarian) is reported as 31.6%. For the same molecule, the growth (OVCAR-5 ovarian) was 25.4%, the growth (OVCAR-4 ovarian) was 3.58% (active) and the growth (SK-OV-3 ovarian) was 8.4% (active). The growth (IGROV1 ovarian) was -5.39% (active), the growth (OVCAR-3 ovarian) was 0.254% (active) and the growth (HS 578T breast) was 42.3%. It also gave a growth (NCI/ADR-RES ovarian) of 41.9%, a growth (T-47D breast) of 20.8% and a growth (BT-549 breast) of 90.4%. The growth (MDA-MB-435 melanoma) was -84.8% (active), the growth (SW-620 colon) was -71.9% (active) and the growth (MCF7 breast) was 3.01% (active). For the same molecule, the growth (HCT-116 colon) was -63.6% (active), the growth (HCC-2998 colon) was -40% (active) and the growth (KM12 colon) was 6.17% (active).
For `CNC(=O)c1c(NC(=O)c2ccc(C(C)(C)C)cc2)sc2c(CN(C)C)c(O)ccc12`, the growth (SR leukemia) was 3.65% (active), the growth (RPMI-8226 leukemia) was -28.1% (active) and the growth (OVCAR-8 ovarian) was 23.7%. For the same molecule, the growth (OVCAR-5 ovarian) was -30.9% (active), the growth (OVCAR-4 ovarian) was 67.5% and the growth (SK-OV-3 ovarian) was 34.1%. The growth (IGROV1 ovarian) was 20.3%, the growth (OVCAR-3 ovarian) was 32.7% and the growth (HS 578T breast) was 54.7%. The growth (NCI/ADR-RES ovarian) was 11.4%, the growth (T-47D breast) was -3.98% (active) and the growth (BT-549 breast) was 71.9%. For the same molecule, the growth (MDA-MB-435 melanoma) was -85% (active), the growth (SW-620 colon) was -85.8% (active) and the growth (MCF7 breast) was -43.2% (active). For the same molecule, the growth (HCT-116 colon) was -88.4% (active), the growth (HCC-2998 colon) was -83.6% (active) and the growth (KM12 colon) was -79.6% (active).
